# In PubChem BioAssay (NCATS):
# Inconclusive results are not listed. A call without a number means that no potency is given here. Active and inactive are the calls of the source. Calls follow the shape of the dose curve; as a rule, active = well fitted cell-killing curve with a large enough effect; inconclusive = small, poorly fitted or top-dose-only effect, or effect the other way; inactive = flat fitted curve, though single readings scatter. *1 amine or outer side, *2 acyl side, *3 side chain or, on linkers, in order; H or OH if unused. Where a SMILES comes first, the peptide text is derived from it. [ ]: non-standard residue; d: D form. X13 = O=C(C(CC(O)CO)O[*:1])[*:2]; NMeV = CN[CH](C(=O)O)C(C)C; NMeA = CN[CH](C)C(=O)O; βAla = NCCC(=O)O
# System: PA-1
# Assay: Primary qHTS to identify gynecologic anti-cancer compounds using libraries of approved drugs and bioactive compounds (AID 1345084); also: nearly all actives have a fitted effect of over 55% in size
# Conditions: Gynecologic cancer cell panel viability, ATPlite luminescence, 48 h; series mostly up to 57.5 µM
# Summary of the method: (§1)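 In this quantitative HTS, cell killing is estimated from loss of ATP-dependent luciferase light. Cells see five compound concentrations over a 48 h exposure.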
SMILES,Potency,"activity change, negative = cytotoxicity"
NC(Cc1c[nH]c2ccc(O)cc12)C(=O)O (centres undefined),inactive,–
CCN=C1N[C@@H]2[C@@H](O)[C@H](O)[C@@H](CO)O[C@@H]2S1,inactive,–
O=C(NC1CCN(CC(F)(F)F)CC1)c1ccc(-c2cccc(F)c2)nc1,inactive,–
COc1cc(/C=C/C(=O)O[C@H]2[C@@H]3C=CO[C@@H](O[C@@H]4O[C@H](CO)[C@@H](O)[C@H](O)[C@H]4O)[C@@H]3[C@@]3(CO)O[C@@H]23)ccc1O,inactive,–
C[C@@H]1[C@H](O)[C@@H]2OC(=O)C3=C2[C@H](CCC3)[C@@]12C[C@@H](c1ccoc1)OC2=O,inactive,–
CC1OC(OC2CCC3(C)C(CCC4(C)C3C=CC35OCC6(CCC(C)(C)CC63)CCC45C)C2(C)CO)C(OC2OC(CO)C(O)C(O)C2O)C(O)C1OC1OC(CO)C(O)C(O)C1O (centres undefined),–,5.66% [at 11.6 µM] (inactive)
CCC(C)C1NC(=O)C2CCCN2C(=O)C(CC(O)CO)OC(=O)CCNC(=O)C(C)N(C)C(=O)C(C(C)C)N(C)C1=O (centres undefined) (cyclo([X13]PI[NMeV][NMeA][βAla]); configuration not given here),inactive,–
CC(O)C(=O)/C=C/C=C/C(=O)OC1C=C2COC(=O)C2(O)C2(C)CCCC(C)(C)C12 (centres undefined),inactive,–
CC(C)C(O)(CO)CCO[C@@H]1O[C@H](CO[C@H]2OC[C@](O)(CO)[C@H]2O)[C@@H](O)[C@H](O)[C@H]1O (some centres undefined),inactive,–
Nc1ncnc2c1ncn2[C@H]1O[C@@H](C(=O)N2CCN(CC(=O)Nc3cccc4c3CNC4=O)CC2)[C@H](O)[C@@H]1O,inactive,–

# System: SKOV3
# Assay: as above
# Conditions: Gynecologic cancer cell panel viability, ATPlite luminescence, 48 h; series mostly up to 57.5 µM
# Summary of the method: as §1
SMILES,Potency,"activity change, negative = cytotoxicity"
COC(=O)C1=CO[C@@H](O[C@@H]2O[C@H](CO[C@@H]3O[C@H](CO)[C@@H](O)[C@H](O)[C@H]3O)[C@@H](O)[C@H](O)[C@H]2O)[C@@H]2C(CO)=CC[C@H]12,inactive,–
CSCC1OC(n2cnc3c(=O)[nH]cnc32)C(O)C1O (centres undefined),inactive,–
COc1cc(C)c(C(=O)OC2C(C)OC(OC3CCC(C)C4C3C=C(C)C3/C(C)=C\CC/C(C)=C/C5(C)C=C(C(=O)O)C(C)CC56OC(=O)/C(=C(\O)C34C)C6=O)C(O)C2O)c(OC)c1 (centres undefined),–,-6.42% [at 11.6 µM] (inactive)
OC[C@H]1O[C@@H](OCc2ccccc2)[C@H](O[C@@H]2OC[C@@H](O)[C@H](O)[C@H]2O)[C@@H](O)[C@@H]1O,inactive,–
Nc1ccc(-n2nc(C(F)(F)F)cc2C(F)(F)F)cc1,inactive,–
Oc1ccc(CC2NCCc3cc(O)c(O)cc32)cc1 (centres undefined),inactive,–
NCCCCN(Cc1nc2ccccc2[nH]1)[C@H]1CCCc2cccnc21,inactive,–
C/C(=C\C1CCC(C)C2CCC3(C)OC123)C(=O)O (centres undefined),inactive,–
CC1=C2C3OC(=O)C(C)C3(O)CCC2(C)CCC1 (centres undefined),inactive,–
O=C(N[C@H](Cc1ccccc1)C(=O)O)c1sc2cc(F)ccc2c1Cl,inactive,–
CC(=O)c1ccc(O[C@@H]2O[C@H](CO[C@@H]3OC[C@@H](O)[C@H](O)[C@H]3O)[C@@H](O)[C@H](O)[C@H]2O)cc1,inactive,–
C=C1C[C@H](O)[C@@H](O)[C@@]2(C)C1[C@@H](O)[C@H]1OC(=O)C3[C@@H](C)[C@@H](O)[C@H](O)C2[C@]31C (some centres undefined),inactive,–
CCCC/C=C\CCCCCc1cc(=O)c2ccccc2n1C,inactive,–
Cn1cc(Nc2cnccc2C(=O)O)c2cccnc21,inactive,–
C[C@H]1[C@H](C)C[C@@H](C(=O)O)C2CC[C@]3(C)C(=CC[C@@H]4[C@@]5(C)CC[C@H](O)C(C)(C)[C@@H]5CC[C@]43C)[C@@H]21 (some centres undefined),inactive,–
C=CC(C)(O)CC/C=C(\C)C(=O)O[C@@H]1[C@@H](O)[C@H](OC(C)(C=C)CC/C=C(\C)C(=O)O)O[C@H](CO)[C@H]1OC(=O)/C(C)=C/CCC(C)(O)C=C (some centres undefined),inactive,–
CC1(C)CC[C@]2(C(=O)O[C@@H]3O[C@H](CO)[C@@H](O)[C@H](O)[C@H]3O)CC[C@]3(C)C(=CCC4[C@@]5(C)CC[C@H](O[C@@H]6O[C@H](C(=O)O)[C@@H](O)[C@H](O)[C@H]6OC6OC(CO)C(O)C(O)C6O)C(C)(C)C5CC[C@]43C)[C@@H]2C1 (some centres undefined),–,14.1% [at 11.6 µM] (inactive)
COc1cccc(C)c1C(=O)O[C@@H]1C[C@H](O[C@H]2[C@H](O)C[C@H](O[C@@H]3CCC[C@H]4[C@H]3C=C[C@@H]3CCCC/C=C/[C@H]5C=C(C(=O)O)[C@@H](C)C[C@@]56OC(=O)C(=C6O)OC(=O)[C@@]34C)O[C@@H]2C)O[C@H](C)[C@H]1O,–,18.8% [at 11.6 µM] (inactive)
CC(C)CC(=O)OC[C@@]1(O)C[C@@]23CC[C@H]4[C@@](C)(CCC[C@@]4(C)C(=O)O)[C@@H]2CC[C@@H]1C3,inactive,–
C=C[C@H]1[C@H](O[C@@H]2O[C@H](CO)[C@@H](O)[C@H](O)[C@H]2O)OC=C(C(=O)OC)[C@H]1CC=O,inactive,–

SMILES,Potency,"activity change, negative = cytotoxicity"
C=C1C(=O)OC2CC(COC(=O)C(C)C)=C(C(C)CCCOC(C)=O)[C@@H](OC(C)=O)C12 (some centres undefined),inactive,–
CC1=C2C(=O)C=C(CO[C@@H]3O[C@H](CO)[C@@H](O)[C@H](O)[C@H]3O)[C@@H]2[C@H]2OC(=O)[C@H](C)[C@@H]2[C@@H](O)C1,inactive,–
C=C1C(=O)O[C@@H]2CC(C)=C([C@@H](C)CCCOC(C)=O)[C@@H](O)[C@H]12,inactive,–
CC1=COC(OC2OC(CO)C(O)C(O)C2O)C2C(CO)CC(OC(=O)/C=C/c3ccc(O)cc3)C12 (centres undefined),inactive,–
COc1cccc(OC)c1-c1ccc(C[C@H](NC(=O)c2c(Cl)cccc2Cl)C(=O)O)cc1,inactive,–
C/C=C/C(=O)OC1/C=C/C(O)C(OC(C)=O)CCC(=O)OC1C (centres undefined),inactive,–
CC1(C)[C@H]2C[C@H](C/C=C\CCCC(=O)O)[C@@H](NC(=O)c3csc4ccc(O)cc34)[C@@H]1C2,inactive,–
CC(=O)/C=C/C1C(C)CC(O[C@@H]2O[C@H](CO)[C@@H](O)[C@H](O)[C@H]2O)CC1(C)C (some centres undefined),inactive,–
COC(=O)c1ccccc1O[C@@H]1O[C@H](CO[C@@H]2OC[C@@H](O)[C@H](O)[C@H]2O)[C@@H](O)[C@H](O)[C@H]1O,inactive,–
NC(Cc1c[nH]c2ccc(O)cc12)C(=O)O (centres undefined),inactive,–
CCN=C1N[C@@H]2[C@@H](O)[C@H](O)[C@@H](CO)O[C@@H]2S1,inactive,–
O=C(NC1CCN(CC(F)(F)F)CC1)c1ccc(-c2cccc(F)c2)nc1,inactive,–
COc1cc(/C=C/C(=O)O[C@H]2[C@@H]3C=CO[C@@H](O[C@@H]4O[C@H](CO)[C@@H](O)[C@H](O)[C@H]4O)[C@@H]3[C@@]3(CO)O[C@@H]23)ccc1O,inactive,–
C[C@@H]1[C@H](O)[C@@H]2OC(=O)C3=C2[C@H](CCC3)[C@@]12C[C@@H](c1ccoc1)OC2=O,inactive,–
CC1OC(OC2CCC3(C)C(CCC4(C)C3C=CC35OCC6(CCC(C)(C)CC63)CCC45C)C2(C)CO)C(OC2OC(CO)C(O)C(O)C2O)C(O)C1OC1OC(CO)C(O)C(O)C1O (centres undefined),–,6.92% [at 11.6 µM] (inactive)
CCC(C)C1NC(=O)C2CCCN2C(=O)C(CC(O)CO)OC(=O)CCNC(=O)C(C)N(C)C(=O)C(C(C)C)N(C)C1=O (centres undefined) (cyclo([X13]PI[NMeV][NMeA][βAla]); configuration not given here),inactive,–
CC(O)C(=O)/C=C/C=C/C(=O)OC1C=C2COC(=O)C2(O)C2(C)CCCC(C)(C)C12 (centres undefined),inactive,–
CC(C)C(O)(CO)CCO[C@@H]1O[C@H](CO[C@H]2OC[C@](O)(CO)[C@H]2O)[C@@H](O)[C@H](O)[C@H]1O (some centres undefined),inactive,–
Nc1ncnc2c1ncn2[C@H]1O[C@@H](C(=O)N2CCN(CC(=O)Nc3cccc4c3CNC4=O)CC2)[C@H](O)[C@@H]1O,inactive,–
